# PubChem BioAssay (Tox21)
# Results filed as inconclusive are left out. Unmarked numbers belong to inactive results. Activity calls are given as the source filed them. The call rests on the fitted dose curve; in most records, active means well fitted activation curve with a large enough effect in the signal ratio in the repeat runs (not every such curve was filed as active); inconclusive means weak or mixed curves, or effect the other way; inactive means flat fitted curve, though single readings scatter; the % refers to the signal ratio.
# Molecular target: Bile acid receptor (Homo sapiens) (UniProt Q96RI1)
# Sequence (Q96RI1 whole entry, looked up): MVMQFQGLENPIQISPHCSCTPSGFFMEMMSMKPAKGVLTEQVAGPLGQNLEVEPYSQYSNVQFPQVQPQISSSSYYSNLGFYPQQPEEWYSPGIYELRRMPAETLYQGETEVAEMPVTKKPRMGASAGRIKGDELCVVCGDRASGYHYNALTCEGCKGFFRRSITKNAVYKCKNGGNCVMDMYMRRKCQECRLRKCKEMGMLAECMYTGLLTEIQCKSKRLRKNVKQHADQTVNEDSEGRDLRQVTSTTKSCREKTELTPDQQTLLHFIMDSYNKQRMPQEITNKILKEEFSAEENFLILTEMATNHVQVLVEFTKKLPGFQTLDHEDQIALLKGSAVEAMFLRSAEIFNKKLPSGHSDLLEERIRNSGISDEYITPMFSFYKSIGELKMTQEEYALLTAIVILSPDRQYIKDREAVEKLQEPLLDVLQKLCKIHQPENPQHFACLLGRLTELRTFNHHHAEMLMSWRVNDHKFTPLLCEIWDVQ
# Assay: qHTS assay to identify small molecule agonists of the farnesoid-X-receptor (FXR) signaling pathway (AID 743220)
# Details: HEK293T FXR-UAS-bla, beta-lactamase FRET ratio, 16 h; series mostly up to 62.6 µM; activation: at the top concentration
# Description: National Center for Advancing Translational Sciences [NCATS]
# NIH Chemical Genomics Center [NCGC]
# U.S. Environmental Protection Agency [EPA]
# National Institutes of Environmental Health Sciences [NIEHS]
# National Toxicology Program [NTP]
# U.S. Food and Drug Administration [FDA]
# The farnesoid-X-receptor (FXR), a nuclear hormone receptor, is highly expressed in liver, intestine, kidney and adrenal cortex. Natural ligands of FXR are the bile acids (Cholic acid, Chenodeoxy cholic acid etc). FXR is an important regulator of diverse metabolic pathways, including the bile acid homeostasis, lipid and glucose metabolisms. FXR regulates the expression of target genes by binding either as a monomer or as a heterodimer with the retinoid X receptor (RXR). Numerous studies have reported that FXR exerts protective function during cholestasis, diabetes, liver regeneration, and cancer. To identify compounds that activate FXR signaling, GeneBLAzer FXR-UAS-bla HEK 293T cell line (Invitrogen, Carlsbad, CA) containing a beta-lactamase reporter gene under the control of a UAS response element was used to screen the Tox21 10K compound library.
# Tox21 Assay Protocol Summary:
# FXR-bla cells were dispensed at 5000 cells/5uL/well in 1536-well black wall/clear bottom plates using a Multidrop Combi (Thermo Fisher Scientific, Waltham, MA) dispenser. After the assay plates were incubated at 37C and 5% CO2 for 5 h, 23 nL of compounds dissolved in DMSO, positive controls or DMSO only was transferred to the assay plate by a Pintool station (Kalypsys, San Diego, CA). The assay plates were incubated at 37C for 16 h. After 1 uL of LiveBLAzerTM B/G FRET substrate was added using a Bioraptr Flying Reagent Dispenser (FRD) workstation (Beckman Coulter, Indianapolis, IN), the plates were incubated at room temperature for 2 h, and fluorescence intensity was measured by an Envision plate reader (PerkinElmer, Shelton, CT).
# On the % scale 0 is the no-effect control and ±100 the full control effect; potency means the concentration at half of the fitted maximal effect.
SMILES,activation,Potency
COc1ccc(C(=O)Nc2nc3ccccc3c(NCc3ccccc3)c2C#N)cc1,2.72%,
CCCCCCCCCCCCN1CCCCCC1=O,-0.541%,
COc1cc(Cl)c(OC)cc1N,1.07%,
O=C(CS)Nc1ccccc1,3.14%,
Cc1cccc(Nc2ccccc2)c1,-3.97%,
CC1CCC(=O)C1=O (stereo not given),-1.2% [at 81.1 µM],
O=C1[C@H]2CCCC[C@H]2C(=O)N1CCCCN1CCN(c2nsc3ccccc23)CC1,-1.38%,
O=C(O)CNCC(=O)O,1.91% [at 5.95 µM],
O=C(Cl)c1cc(C(=O)Cl)cc(C(=O)Cl)c1,-1.51%,
Cc1oc2c(NC(=O)c3c(Cl)cccc3Cl)cccc2c1C(C)(C)O,-5.7%,
CC1=CCCC(C)(C)C12CCC(C)O2 (stereo not given),-3.1%,
O=C1C(O)=C(O)C(=O)C(O)=C1O,-0.985%,
O=C(O)C(S)C(S)C(=O)O (stereo not given),1.78%,
CN(C)CCOC(c1ccccc1)c1ccc(Br)cc1 (stereo not given),0.215%,
O=C(OCCCCCCOC(=O)c1ccccc1)c1ccccc1,1.93%,
C/C=C/C=C/CO,0.946%,
CN(Cc1ccc(C(C)(C)C)cc1)Cc1cccc2ccccc12,-1.7%,
O=P(O)(OCc1ccccc1)OCc1ccccc1,-4.62%,
COc1ccc(-c2nc3ccc(C4=NNC(=O)CC4C)cc3[nH]2)cc1 (stereo not given),-6.61%,
O=C(Nc1ccc(S(=O)(=O)N2CCOCC2)cc1)c1cc(Cl)ccc1NS(=O)(=O)c1ccc(Cl)s1,2.72%,

SMILES,activation,Potency
CNCCCCOc1ccccc1Cc1ccccc1,-0.525%,
C=C1C(=C/C=C2\CCC[C@]3(C)[C@@H]([C@H](C)/C=C/[C@@H](O)C4CC4)CC[C@@H]23)C[C@@H](O)C[C@@H]1O,-0.0677%,
O=C(O)C1(C(=O)O)CCC1.[NH2-].[NH2-].[Pt+2],2.05%,
CCCn1cnc2c1c(=O)n(CCCCC(C)=O)c(=O)n2C,0.366%,
CCNc1cc(O)ccc1C,-1.16%,
CC(C)Cc1ccc(C(C)C(=O)OCc2ccccn2)cc1 (stereo not given),-2.86%,
C[C@H](CCC(=O)O)[C@H]1CC[C@H]2[C@@H]3CC[C@@H]4C[C@H](O)CC[C@]4(C)[C@H]3C[C@H](O)[C@]12C,,49.1 µM (active)
CN1CCC(=C2c3ccccc3Sc3ccccc32)CC1,0.338%,
COc1cc(Cl)ccc1Oc1ccc(Cl)cc1Cl,1.63%,
CCN(CC)CCNc1ccc(CNC=O)c2sc3ccc(OC)cc3c(=O)c12,,6.92 µM (active)
CCCCCCCN,0.0034% [at 81.1 µM],
CC1OC(=O)C(C)OC1=O (stereo not given),1.34%,
CCCCC(CC)COC(=O)CCCCCCCCC(=O)OCC(CC)CCCC (stereo not given),0.0775%,
NCCCN1CCOCC1,0.442%,
COc1ccc(C)cc1[N+](=O)[O-],-0.582% [at 81.1 µM],
Nc1ccccc1S(=O)(=O)c1ccccc1,5.2%,
O=C(O)CC(=O)C(=O)O,-2.33% [at 81.1 µM],
Cc1cccc(C)c1NC(=O)CN(CC(=O)O)CC(=O)O,0.863%,
CCC(Cl)CCC(Cl)C(Cl)CC(Cl)C(Cl)C(Cl)CCl (stereo not given),6.07%,
Cc1cc(N)c2cc(NC(=O)Nc3ccc4nc(C)cc(N)c4c3)ccc2n1,-1.02%,
